Data: PubChem BioAssay AID1508600 (Functional Genomics Laboratory (NCATS/FGL), 2020)
The campaign covered roughly 53,000 sequences. About 3,700 (7%) were called active.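 Rule for the calls: active = gene knockdowns whose robust z-score for IL-1 alpha signal is at least 2 or at most -2, so actives lie on both sides; inactive = the rest.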 This excerpt belongs to a sample that is enriched for actives.

Assay: Components of the Cytosolic LPS Sensing Pathway: Gene Identification via Genome-wide siRNA Screen;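 note: robust z of the log signal after scaling to non-targeting control siRNA wells of the plate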
Conditions: RAW264.7 macrophages, IL-1a HTRF, actives lie on both sides, screened at 100 nM (by protocol), cells primed 5 h with Pam3CSK4 first
Procedure, shortened: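 Using IL-1a HTRF as read-out, the screen measured release from RAW264.7 cells after 48h siRNA knockdown (100 nM), 5 h Pam3CSK4 priming and 24 h cytosolic LipidA. Values were expressed relative to negative-control wells as robust z-scores.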
With GCUUUGAAAUCUGAAUCAGTT against Terf2 the z-score was 2.06 (active).
For GGAAAAACAUGCCAAAAAATT against Mettl15, the z-score was -0.222 (inactive).
In the case of CCUACUCUCUAGAAAAGGATT against Olfr1006, the z-score is reported as -1.76 (inactive).
With GCUGAAUACAGUUGGUGCUTT against Nelfa the z-score was -0.259 (inactive).
For GGGUGUACAGGAUUUCCACTT against Nfyc, the z-score was 0.0255 (inactive).
With GGAUGACAAAAAUUUCAAGTT against St14 the z-score was -0.283 (inactive).
For GGAAGCACUCAGUGCUCUGTT against Igfbp6, the z-score was 2.06 (active).
With GGAGAAUUUGGAAAGUGAGTT against Rnf150 the z-score was 0.0696 (inactive).
For GCAAGAUUCAGAGUGCAGCTT against Txlng, the z-score was -1.09 (inactive).
In the case of GGUGCAAUCAGGUAUUUCATT against Olfr917, the z-score is reported as -2.26 (active).
In the case of GGUCGUUCAGAAGCACCAGTT against Aldh16a1, the z-score is reported as -1.31 (inactive).
In the case of CGAAAGCACACACGUAGAATT against Erdr1, the z-score is reported as 0.391 (inactive).
In the case of GGUGCAUUCCUUGUGAAUGTT against Ctbp2, the z-score is reported as 0.141 (inactive).
For GCCUUUUAUACAUGUUUGATT against B130024G19Rik, the z-score was -1.55 (inactive).
In the case of GGGCAAACUCUAUAAUCAGTT against BC023105, the z-score is reported as 0.337 (inactive).
With GCUAGGAACGAGGAGCUAATT against Prrt3 the z-score was 1.07 (inactive).
With GGUCUCAGCAAUCUGUUCCTT against 1700029I15Rik the z-score was -2.15 (active).
In the case of GGGCAAUCGACUGAGAAUUTT against Lingo4, the z-score is reported as -0.0246 (inactive).
With GGAAACUUCAGACUAGUCATT against Eif2s3y the z-score was -0.0291 (inactive).
In the case of GCCCUAUCUACCAUAACACTT against Dok3, the z-score is reported as -2.11 (active).
In the case of CCUUGAUACCUUUCCAUGUTT against 9130008F23Rik, the z-score is reported as -0.68 (inactive).
For GUAAGCAGCAACAGAGGCUTT against Cd70, the z-score was -0.558 (inactive).
With GCAUAAGCCUAAAAAUUCUTT against Ptprd the z-score was 0.43 (inactive).
In the case of GGAAAUUUUCAAGCUCAAGTT against Gsdmd, the z-score is reported as -2.44 (active).
For GGGACUUAUGUACAACUUCTT against Idua, the z-score was 1.53 (inactive).
In the case of CCUUCCUGUCCAUGUACCUTT against Olfr412, the z-score is reported as 0.879 (inactive).
With CCAAGACUGUGACAAGUUUTT against Ctsz the z-score was -0.557 (inactive).
For CCGAAAGAUCAGCACAUCCTT against Olfr24, the z-score was -0.184 (inactive).
With CGUUUGAAUAAUUCAGAGUTT against Armcx2 the z-score was -0.152 (inactive).
With AAUAGACUGGUACUCUCUGTT against Olfr476 the z-score was 1.08 (inactive).
For GGGUAAUCAGAUUGAAAGATT against Dnah5, the z-score was 0.0753 (inactive).
With GGAUGAAGAAACAAGAAAGTT against Tmc1 the z-score was -2.46 (active).
In the case of CCUAGAGCCGUGUGCAUACTT against Plp2, the z-score is reported as 0.891 (inactive).
In the case of “GCCUUAACUAUAGUCCAGATT against Scn7a”, the z-score is reported as -0.928 (inactive).
With CGAGAUCAUCUCAAAUAUCTT against Man2a1 the z-score was -0.0408 (inactive).
In the case of GGCCUUCGAAAUAAUUCUGTT against Ppp1r14d, the z-score is reported as -0.605 (inactive).
With CCGCUACCUUAAGCACCUATT against Terf2ip the z-score was 0.231 (inactive).
For GGCUUGACUGAAUAAUAAUTT against Gpr157, the z-score was -0.424 (inactive).
For GGCAAAACAAAGAAUGAAATT against Prss40, the z-score was -0.38 (inactive).
With GGCGAAGGAGAAGAAUUAATT against Rhox5 the z-score was 0.352 (inactive).
For GCUUUCUCUUAUGGAUCUATT against Olfr700, the z-score was 0.966 (inactive).
For GGGCUCUGAAUUGAAGAAATT against Ralgps2, the z-score was -0.163 (inactive).
For CCCUUCUCCACCUGAGAGUTT against Orm3, the z-score was -2.25 (active).
With GCCCAUCUGAUGAAUACAATT against Mrto4 the z-score was 1.45 (inactive).
With GGCGUAACCUAACAUGGGATT against Clec1b the z-score was -1.35 (inactive).
With GGCUUUAGGAAGAUCCUUGTT against Ilf2 the z-score was -0.538 (inactive).
For GCUCGAGAUCGAAACAUACTT against Tmed5, the z-score was -1.13 (inactive).
In the case of CCACCUCCUCUCGAUACAATT against Zfp36, the z-score is reported as 0.993 (inactive).
In the case of CGUAUUGUUUCCUAGCACATT against Arhgef38, the z-score is reported as 2.08 (active).
For GCCUGGUAGUUAGUCAGAATT against Klf11, the z-score was 2.4 (active).
With GGAACAGAUAACAUUAUGGTT against Cpeb3 the z-score was 2.79 (active).
In the case of GGAGAAUGCUAAGGUUACUTT against Pcdhga9, the z-score is reported as 0.269 (inactive).
For GCUUACCUUUGGAUUCAAATT against Cd68, the z-score was -0.446 (inactive).
With CCCUGGACUAAGGAUCACCTT against Cops5 the z-score was -1.2 (inactive).
In the case of GCAAGCUAAUGAGCUACAATT against Samd9l, the z-score is reported as -0.107 (inactive).
With GGCCUAUAAUUUCUUUACGTT against Cc2d2a the z-score was -0.823 (inactive).
For GGCGGACUUGGAUUACAGCTT against Rassf10, the z-score was 2.21 (active).
For GAGCUGUGAAUGCCUGUGGTT against Lyz2, the z-score was -2.33 (active).
In the case of GGACACCAUUGGCUCCUUATT against Tmub1, the z-score is reported as 1.63 (inactive).
In the case of GGAUUCUGAAGUGUAAAGATT against Icos, the z-score is reported as -0.764 (inactive).
For GGAAGAACUUGUCUCUUUUTT against Tmtc2, the z-score was 0.501 (inactive).
In the case of GGUAACUGGUGUCAUUUAATT against Zfp474, the z-score is reported as 0.619 (inactive).
With GUCACAGAAAGCUUAGUCCTT against Olfr427 the z-score was -2.93 (active).
In the case of GGAAAAAGUGCAUUUAUGUTT against Prpf40a, the z-score is reported as -1.16 (inactive).
For CCUCAGGAUACAGACCCACTT against Frg2f1, the z-score was -0.35 (inactive).
With GGUUCAAUUCACAGAGCGCTT against Mrpl21 the z-score was 1.37 (inactive).
In the case of “GGCUGCACAAAGAUGUUCATT against Yy1”, the z-score is reported as 2.46 (active).
In the case of GCUGACCACUUCAAGGUUGTT against Lgals3, the z-score is reported as 0.468 (inactive).
For CCCACAACUGCAAAUUGUGTT against Olfr782, the z-score was -1.21 (inactive).
With GGACUGGUUCUUCAGUACCTT against Cradd the z-score was 2.21 (active).
For CCACAUGAACAAUUUGGGCTT against Rpl9, the z-score was 0.0288 (inactive).
With GCCCUUGCACUAUUUUUCCTT against Olfr1218 the z-score was 0.902 (inactive).
In the case of GCAGACUAAAAUCACGACATT against Ednra, the z-score is reported as 2.62 (active).
With GAGAAACCUGCCUCAUCUCTT against Spata3 the z-score was -0.0842 (inactive).
For CCUGAUGGGUUACCUAUGCTT against Col25a1, the z-score was -0.379 (inactive).
With GGGUAACAUGAAAGUGAUCTT against Mybbp1a the z-score was -0.972 (inactive).
For GGUAUUUUUUUCUCAGCCATT against Dhdh, the z-score was -0.937 (inactive).
In the case of GGCCUACAGGACAAAGUUUTT against Comt, the z-score is reported as 0.394 (inactive).
In the case of CCUGAGCUAGAAUCUCAGATT against Zmat2, the z-score is reported as 0.715 (inactive).
For GGAUAUCUCGGGUUGAAUUTT against Aurka, the z-score was -1.38 (inactive).
For GGACCACCUAAGUUUAAGCTT against Pde6g, the z-score was -0.557 (inactive).
In the case of CCACUUUCAACUUUCCGCATT against Fgd5, the z-score is reported as -1.94 (inactive).
With GCAGGAGAACUUUUUUAGUTT against Hus1 the z-score was -1.01 (inactive).
With GGUGUUCGAGAAGCUGAAGTT against Haus7 the z-score was -0.371 (inactive).
With CGUUCAUAUAGAGAACUGUTT against Naip1 the z-score was 0.699 (inactive).
With GGUGUGUGCAGGACUAAAUTT against Cacng3 the z-score was 0.955 (inactive).
In the case of GGGCAAAGGGAGUGACAAATT against Skp2, the z-score is reported as -1.95 (inactive).
With CGUAGAGAUCAGUUCAAUGTT against Clock the z-score was -1.36 (inactive).
With GGGCAUCAUGAAACUAUGUTT against Kbtbd4 the z-score was -2.59 (active).
With CGGUUCUGGUGCAUUCACATT against Olfr242 the z-score was -2.06 (active).
With CGAUGUUUUCAUGAACGACTT against Tctex1d2 the z-score was 0.738 (inactive).
In the case of GGCAGUGAGAGUCACAAGATT against Cdipt, the z-score is reported as -1.74 (inactive).
For “GGAUAAAUGCCAUUUUGGATT against Cpeb1”, the z-score was -0.664 (inactive).
With GGCCAGAACCACCAAAGAATT against Zc2hc1a the z-score was -0.753 (inactive).
With GGUCCCAGACUGAGUGAAATT against Epo the z-score was -0.302 (inactive).
For CGGACUUGAGAGCAGAACCTT against Oit1, the z-score was 2.02 (active).
With GGUAUUUGAAUUUCGUCCCTT against Zc3h15 the z-score was 0.122 (inactive).
With GCGACUCACUAUUUGGGCATT against Ell3 the z-score was 0.471 (inactive).
With GCCCGCUCUCGGAUUUUGATT against Htr1b the z-score was 1.5 (inactive).
For AUCUUUCAGUCACACGACCTT against A730085E03Rik, the z-score was -0.942 (inactive).
For GGAAUGAUAGAAAAUGGACTT against Gvin1, the z-score was -2.16 (active).
For GGAGCACAGUCUCAUGAAUTT against A130014H13Rik, the z-score was -1.44 (inactive).
With GGUGGAAGCAAGAGAAAAUTT against Tnp1 the z-score was 2.03 (active).
With GGAAUACGGAUUGAUGGAGTT against Fli1 the z-score was 2.19 (active).
In the case of GGUGGCUAAAAGCUCUUCCTT against Odc1, the z-score is reported as 1.9 (inactive).
For GGAAAAAGACUUCUAUCACTT against Ly6g6g, the z-score was -2.03 (active).
For GCACUACCACUGUCAGCAATT against Ldb3, the z-score was -0.734 (inactive).
In the case of CCACUUUCUAGAAAUCCUATT against Tmem41a, the z-score is reported as -2.14 (active).
